According to PubChem BioAssay (NCI):
This is part of a sample that, as a whole, favours compounds with a hit. Of some 83,000 tested, about 20% had one in any assay.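 Testing used 96-well plates and a 48-hour single-concentration exposure. Example: -40 means 40% of the starting cells died.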 A number with no mark means an inactive call. Calls of active or inactive are those of the source. Rule for the calls: active = growth percent below 10; inactive = the rest.

Experiments:
Experiment in all cases: NCI-60 one-dose screen, 48 h (100 = growth as untreated, 0 = no growth, -100 = all killed)
Details in all cases: 10 µM unless noted
T-47D breast = system: T-47D breast
BT-549 breast = system: BT-549 breast
MDA-MB-435 melanoma = system: MDA-MB-435 melanoma
SW-620 colon = system: SW-620 colon
MCF7 breast = system: MCF7 breast
HCT-116 colon = system: HCT-116 colon
HCC-2998 colon = system: HCC-2998 colon
KM12 colon = system: KM12 colon

Row | Structure (SMILES) | growth (T-47D breast) | growth (BT-549 breast) | growth (MDA-MB-435 melanoma) | growth (SW-620 colon) | growth (MCF7 breast) | growth (HCT-116 colon) | growth (HCC-2998 colon) | growth (KM12 colon)
1 | Cc1ccc(O)c(NC(=O)c2cccc(Nc3ccnc(C(F)(F)F)c3)c2)c1 | 21% | 57.9% | 60.2% | 90.8% | 40.7% | 34.9% | 74.3% | 75.9%
2 | Cc1nc2ccccc2c(/C=C/c2ccc(F)cc2)c1C(=O)/C=C/c1ccccc1 | 10.9% | 30.7% | -9.7% (active) | -1.98% (active) | 11.4% | -69.9% (active) | 22% | 11.9%
3 | CCCCCCCCn1ccc2cc(NC(=O)CN=[N+]=[N-])ccc21 | 94% | 86.5% | 108% | 101% | 91.1% | 97.5% | 117% | 99.4%
4 | O=C(C[C@]1(O)C(=O)Nc2ccc(Br)cc21)c1ccco1 | 104% | 109% | 112% | 95.5% | 94.2% | 105% | 115% | 101%
5 | COc1ccc(-c2cc(-c3cc(OC)ccc3OC)nc(SCC(C)=O)c2C#N)cc1 | 57.9% | 61% | 36.1% | 92.1% | 70.6% | 74% | 84.5% | 60.2%
6 | COc1ccc(Cl)cc1Nc1nc(C(F)(F)F)ccc1C(=O)N/N=C/c1ccc([N+](=O)[O-])cc1 | 7.15% (active) | 18.6% | 15.9% | 5.81% (active) | -8.58% (active) | 11.3% | -27.8% (active) | -3.54% (active)
7 | CCOC(=O)c1c(NC(=O)c2ccccc2)sc2c3c(ccc12)OCN(C)C3 | -10.1% (active) | 62.2% | -88.5% (active) | -42.3% (active) | -50.6% (active) | -20.9% (active) | -85% (active) | 8.58% (active)
8 | CCN1CCN(CCNc2nccc(-c3c(-c4ccc(F)c(O)c4)nc4occn34)n2)S1(=O)=O | -1.77% (active) | 21.2% | 10.1% | 44.1% | 17.7% | 16.3% | 57.3% | 13.7%
9 | COc1ccc(OC)c(Nc2nnc(-c3cc(OC)c(OC)c(OC)c3)o2)c1 | 82.2% | 88.8% | 102% | 108% | 105% | 103% | 103% | 94.6%
10 | COC1C(O)CC(OC2CC(OC3CC(O[C@@H]4C(=O)c5c(cc6cc(OC7CC(OC8CC(O)C(O)C(C)O8)C(O)C(C)O7)c(C)c(O)c6c5O)CC4[C@H](OC)[C@@H](O)C(C)=O)OC(C)C3O)OC(C)C2O)OC1C (stereo partly specified) | 1.23% (active) | -1.59% (active) | 5.77% (active) | 14.9% | 4.58% (active) | 4.98% (active) | -50% (active) | 14.7%
11 | O=C(NCCCCO)c1cncnc1Nc1ccc2c(ccn2Cc2cccc(F)c2)c1 | 83.3% | 88.6% | 92.1% | 105% | 96.8% | 91.5% | 93.4% | 97.4%
12 | Cc1c2cnccc2c(C)c2c1c1cc(CO)ccc1n2C | -21.2% (active) | -61.6% (active) | -81.2% (active) | 2.39% (active) | -13.9% (active) | -7.64% (active) | -65.4% (active) | 1.94% (active)
13 | O=C(Nc1ncc(Cc2ccccc2)s1)c1sc2ccccc2c1Cl | 19.3% | 62.3% | -65.2% (active) | 20.4% | 14.4% | 24.8% | 17.6% | 12.5%
14 | CCSc1ccnc(N)n1 | 104% | 117% | 112% | 106% | 104% | 106% | 116% | 108%
15 | CC1(C)CC(=O)C2=C(C1)C(c1ccc(Cl)cc1)n1ncc(C#N)c1N2 (stereo unspecified) | 85.8% | 103% | 103% | 99.3% | 95.4% | 98.4% | 107% | 110%
16 | COc1ccc(C2[C@@H](Cl)C(=O)N2c2cc(OC)c(OC)c(OC)c2)cc1Cl (stereo partly specified) | 43.3% | -19.1% (active) | -20.7% (active) | 21.9% | 14.4% | -9.69% (active) | 22.8% | 16.3%

Row | Structure (SMILES) | growth (T-47D breast) | growth (BT-549 breast) | growth (MDA-MB-435 melanoma) | growth (SW-620 colon) | growth (MCF7 breast) | growth (HCT-116 colon) | growth (HCC-2998 colon) | growth (KM12 colon)
17 | CC(=O)c1c(Nc2cccc(F)c2)[nH]c2c(Cl)cc(Cl)c(Cl)c2c1=O | -11.1% (active) | 8.92% (active) | 2.08% (active) | 9.59% (active) | 2.73% (active) | 5.08% (active) | 10.7% | 4.18% (active)
18 | c1cc(OCCN2CCCCC2)ccc1CNc1ccc2nc(CCC3CCCCC3)[nH]c2c1 | -29.6% (active) | 73.6% | -54.2% (active) | 2.97% (active) | -3.08% (active) | 12.9% | -13.5% (active) | 43%
19 | Clc1ccc(-c2nc(C(Cl)Cl)nc3cc(-c4ccccc4)nn23)cc1 | 55.3% | 89% | 37.9% | -5.43% (active) | 24.8% | 23.1% | -53.7% (active) | 3.35% (active)
20 | CN(C)Cc1ccc(NC(=O)c2cncc(C#Cc3cnc(N)c4ncccc34)c2)cc1C(F)(F)F | 99% | 102% | -75.1% (active) | -78.7% (active) | -72.4% (active) | 47.7% | 3.86% (active) | -40.4% (active)
21 | CCN(CC)CCOc1ccc(Nc2ncc3cc(-c4c(Cl)cccc4Cl)c(=O)n(CCOC)c3n2)cc1 | 29.4% | -15.1% (active) | 1.33% (active) | 7.96% (active) | 17.2% | -40.6% (active) | 9.52% (active) | 15.9%
22 | COc1cc(C=Nc2oc(-c3ccccc3)c(-c3ccccc3)c2C#N)cc(CN2CCCC2)c1O | 85.7% | 109% | 104% | 95.9% | 96.4% | 95.4% | 111% | 102%
23 | Cn1cc(-c2nonc2-c2c[nH]c3ccccc23)c2cc(Br)ccc21 | 14.5% | 47.1% | 2.49% (active) | 23.9% | 19.6% | 25.6% | 43.4% | 17.7%
24 | COC(=O)[C@@]12CC=C(C)[C@]3(C[C@H](c4ccoc4)OC3=O)[C@H]1C=C[C@@H](O)[C@@]2(O)C(=O)OC | 110% | 110% | 102% | 113% | 101% | 97.7% | 101% | 103%
25 | CCOC(=O)CC[C@H](NC(=O)c1ccc(N(C)Cc2cnc3nc(N)nc(N)c3n2)c2ccccc12)C(=O)OCC | 53.9% | 51.1% | 37.4% | 22% | 18.4% | 20.4% | 35.6% | 23.8%
26 | Nc1nc(N(Cc2ccccc2)c2ccccc2)c2cn[nH]c2n1 | 44.4% | 68.2% | 9.3% (active) | 25% | 43.8% | 40.9% | 71.2% | 35.1%
27 | C=C(C)[C@@H]1CC[C@]2(CO)CC[C@]3(C)[C@H](CC[C@@H]4[C@@](C)(CCCN)[C@H](C(=C)C)CC[C@]43C)[C@@H]12 | -40.5% (active) | -92.8% (active) | -97% (active) | -89.5% (active) | -89.3% (active) | -88.3% (active) | -80.1% (active) | -79.6% (active)
28 | COc1ccc(/C=N/NC(=O)Cn2c(-c3ccc(S(C)(=O)=O)cc3)nc3ccccc32)cc1 | 102% | 103% | 97.8% | 97.6% | 88.6% | 91.7% | 95.7% | 104%
29 | C/C(=C(\c1ccc(OCCN2CCCCCC2)cc1)c1ccc(OC(=O)c2ccccc2)cc1)c1ccc(Cl)cc1 | 42.6% | 68.5% | 56% | 25.8% | 14.5% | 17.9% | 60.7% | 32.1%
30 | Nc1ncccc1O | 96.2% | 93.7% | 109% | 51% | 68.6% | 37.9% | 97.4% | 100%
31 | COC(=O)c1c(C)nc(C)c2c1C(=O)C=C(NCc1ccccc1)C2=O | 82.2% | 90% | 103% | 106% | 76% | 76% | 96.2% | 83%
32 | COc1cc(-c2nccc3[nH]c(-c4cccc5[nH]ccc45)nc23)cc(OC)c1OC | 39.9% | 42.5% | 1.47% (active) | 27% | 9.9% (active) | 4.28% (active) | 21.6% | 16.9%
